Measured values from the supplement of paper PMC10849652.
Of roughly 8,800 targets only a part is listed; those with a hit were picked by preference. About 0.5% of all pairs of compound and target were hits. Unmarked numbers belong to inactive results.

Experiments:
Experiment in all cases: log2 fold change, soluble protein after heating vs DMSO (PISA); higher = thermal stabilisation; K562 lysate, 10 uM; active = over 0.2 and 3.5 SD of the protein, either way, in both replicates (recomputed)
alvocidib = compound: CN1CC[C@H](c2c(O)cc(O)c3c(=O)cc(-c4ccccc4Cl)oc23)[C@H](O)C1 [alvocidib]
In short: (§1)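 Pellets of K562 cells were dounce-homogenised in PBS pH 7.4 with 1 mM MgCl2, and the crude extract was held at 1 mg/mL protein for a 30 min treatment with 10 μM compound. Aliquots were heated for 3 min over 48°C-58°C and pooled before NP-40 was added to 0.5% at 4°C. The supernatant from 21,000xg for 90 min was quantified by TMTpro 16plex LC-MS/MS with channel sums equalised. Values are reported from duplicates as log-two fold change in thermal stability relative to solvent controls.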

Tubastatin A = compound: CN1CCc2c(c3ccccc3n2Cc2ccc(C(=O)NO)cc2)C1 [Tubastatin A]
In short: as §1

[1] = compound: CNC(=O)C1=CC=CC=C1NC2=NC(=NC=C2Cl)NC3=C(C=C(C=C3)N4CCOCC4)OC
In short: as §1

defactinib = compound: CNC(=O)c1ccc(Nc2ncc(C(F)(F)F)c(NCc3nccnc3N(C)S(C)(=O)=O)n2)cc1 [defactinib]
In short: as §1

[2] = compound: CNc1nc(-c2ccc3c(N)n[nH]c3c2)cc(N2C[C@@H](C(=O)NC3CCCCC3)CC[C@H]2C)n1
In short: as §1

encorafenib = compound: COC(=O)N[C@@H](C)CNc1nccc(-c2cn(C(C)C)nc2-c2cc(Cl)cc(NS(C)(=O)=O)c2F)n1 [encorafenib]
In short: as §1

[3] = compound: COC(=O)[C@H](CCSC)NC(=O)C1=C(C=C(C=C1)NC[C@H](CS)N)C2=CC=CC=C2
In short: as §1

alisertib = compound: COc1cc(Nc2ncc3c(n2)-c2ccc(Cl)cc2C(c2c(F)cccc2OC)=NC3)ccc1C(=O)O [alisertib]
In short: as §1

[4] = compound: COc1cc2nc(-c3cc(F)ccc3O)nc(N[C@@H]3CNC[C@H]3C(C)(C)O)c2cc1OC
In short: as §1

gefitinib = compound: COc1cc2ncnc(Nc3ccc(F)c(Cl)c3)c2cc1OCCCN1CCOCC1 [gefitinib]
In short: as §1

lapatinib = compound: CS(=O)(=O)CCNCc1ccc(-c2ccc3ncnc(Nc4ccc(OCc5cccc(F)c5)c(Cl)c4)c3c2)o1 [lapatinib]
In short: as §1

pictilisib = compound: CS(=O)(=O)N1CCN(Cc2cc3nc(-c4cccc5[nH]ncc45)nc(N4CCOCC4)c3s2)CC1 [pictilisib]
In short: as §1

crizotinib = compound: C[C@@H](Oc1cc(-c2cnn(C3CCNCC3)c2)cnc1N)c1c(Cl)ccc(F)c1Cl [crizotinib]
In short: as §1

[5] = compound: C[C@H](C1=CC=C(C=C1)C(=O)NC2=C3C=CNC3=NC=C2)N
In short: as §1

duvelisib = compound: C[C@H](Nc1ncnc2nc[nH]c12)c1cc2cccc(Cl)c2c(=O)n1-c1ccccc1 [duvelisib]
In short: as §1

gandotinib = compound: Cc1cc(Nc2cc(CN3CCOCC3)c3nc(C)c(Cc4ccc(Cl)cc4F)n3n2)n[nH]1 [gandotinib]
In short: as §1

tozasertib = compound: Cc1cc(Nc2cc(N3CCN(C)CC3)nc(Sc3ccc(NC(=O)C4CC4)cc3)n2)n[nH]1 [tozasertib]
In short: as §1

doramapimod = compound: Cc1ccc(-n2nc(C(C)(C)C)cc2NC(=O)Nc2ccc(OCCN3CCOCC3)c3ccccc23)cc1 [doramapimod]
In short: as §1

bafetinib = compound: Cc1ccc(NC(=O)c2ccc(CN3CC[C@H](N(C)C)C3)c(C(F)(F)F)c2)cc1Nc1nccc(-c2cncnc2)n1 [bafetinib]
In short: as §1

[6] = compound: Cc1cccc(CC(=O)N2CCc3c2ccc(-c2cn(C)c4ncnc(N)c24)c3F)n1
In short: as §1

Sequence of UniProt Q9H939 (Q9H939 whole entry, looked up): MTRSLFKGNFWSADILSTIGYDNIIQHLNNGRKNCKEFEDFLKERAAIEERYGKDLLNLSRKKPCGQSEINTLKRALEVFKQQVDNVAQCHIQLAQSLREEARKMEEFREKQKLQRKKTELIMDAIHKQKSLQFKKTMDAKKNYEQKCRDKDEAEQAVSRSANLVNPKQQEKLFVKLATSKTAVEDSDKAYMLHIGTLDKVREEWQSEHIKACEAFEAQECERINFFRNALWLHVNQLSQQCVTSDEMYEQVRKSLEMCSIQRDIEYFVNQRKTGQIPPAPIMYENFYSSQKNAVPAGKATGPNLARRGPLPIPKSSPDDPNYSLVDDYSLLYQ
Sequence of UniProt P48426 (P48426 whole entry, looked up): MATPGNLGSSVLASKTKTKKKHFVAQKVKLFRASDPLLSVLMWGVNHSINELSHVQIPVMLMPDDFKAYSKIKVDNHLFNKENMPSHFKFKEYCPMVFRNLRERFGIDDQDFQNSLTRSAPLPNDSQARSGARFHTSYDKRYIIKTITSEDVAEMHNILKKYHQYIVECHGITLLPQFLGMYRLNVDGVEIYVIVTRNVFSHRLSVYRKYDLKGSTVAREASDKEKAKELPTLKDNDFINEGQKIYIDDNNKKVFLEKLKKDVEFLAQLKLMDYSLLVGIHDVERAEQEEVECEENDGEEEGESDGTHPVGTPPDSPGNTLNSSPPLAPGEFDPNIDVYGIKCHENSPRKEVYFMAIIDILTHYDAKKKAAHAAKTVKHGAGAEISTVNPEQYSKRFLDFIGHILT
Sequence of UniProt Q8IZ21 (Q8IZ21 whole entry, looked up): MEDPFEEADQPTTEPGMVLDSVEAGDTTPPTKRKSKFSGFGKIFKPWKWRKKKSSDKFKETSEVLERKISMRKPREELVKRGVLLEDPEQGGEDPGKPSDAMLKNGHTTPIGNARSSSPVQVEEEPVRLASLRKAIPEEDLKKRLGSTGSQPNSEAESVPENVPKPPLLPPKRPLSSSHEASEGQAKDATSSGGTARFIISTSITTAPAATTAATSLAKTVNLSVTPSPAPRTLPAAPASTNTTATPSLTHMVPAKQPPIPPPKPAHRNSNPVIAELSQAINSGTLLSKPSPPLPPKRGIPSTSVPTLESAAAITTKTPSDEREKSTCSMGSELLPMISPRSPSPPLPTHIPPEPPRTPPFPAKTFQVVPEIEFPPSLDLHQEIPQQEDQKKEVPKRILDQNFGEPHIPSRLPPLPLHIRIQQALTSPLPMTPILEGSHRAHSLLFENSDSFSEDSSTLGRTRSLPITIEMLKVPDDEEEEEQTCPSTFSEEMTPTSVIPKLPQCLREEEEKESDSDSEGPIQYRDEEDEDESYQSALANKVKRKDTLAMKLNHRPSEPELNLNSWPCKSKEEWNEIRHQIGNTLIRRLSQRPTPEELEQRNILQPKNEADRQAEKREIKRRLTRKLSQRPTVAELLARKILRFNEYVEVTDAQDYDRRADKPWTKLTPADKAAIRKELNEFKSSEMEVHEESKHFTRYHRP
Sequence of UniProt O15067 (O15067 whole entry, looked up): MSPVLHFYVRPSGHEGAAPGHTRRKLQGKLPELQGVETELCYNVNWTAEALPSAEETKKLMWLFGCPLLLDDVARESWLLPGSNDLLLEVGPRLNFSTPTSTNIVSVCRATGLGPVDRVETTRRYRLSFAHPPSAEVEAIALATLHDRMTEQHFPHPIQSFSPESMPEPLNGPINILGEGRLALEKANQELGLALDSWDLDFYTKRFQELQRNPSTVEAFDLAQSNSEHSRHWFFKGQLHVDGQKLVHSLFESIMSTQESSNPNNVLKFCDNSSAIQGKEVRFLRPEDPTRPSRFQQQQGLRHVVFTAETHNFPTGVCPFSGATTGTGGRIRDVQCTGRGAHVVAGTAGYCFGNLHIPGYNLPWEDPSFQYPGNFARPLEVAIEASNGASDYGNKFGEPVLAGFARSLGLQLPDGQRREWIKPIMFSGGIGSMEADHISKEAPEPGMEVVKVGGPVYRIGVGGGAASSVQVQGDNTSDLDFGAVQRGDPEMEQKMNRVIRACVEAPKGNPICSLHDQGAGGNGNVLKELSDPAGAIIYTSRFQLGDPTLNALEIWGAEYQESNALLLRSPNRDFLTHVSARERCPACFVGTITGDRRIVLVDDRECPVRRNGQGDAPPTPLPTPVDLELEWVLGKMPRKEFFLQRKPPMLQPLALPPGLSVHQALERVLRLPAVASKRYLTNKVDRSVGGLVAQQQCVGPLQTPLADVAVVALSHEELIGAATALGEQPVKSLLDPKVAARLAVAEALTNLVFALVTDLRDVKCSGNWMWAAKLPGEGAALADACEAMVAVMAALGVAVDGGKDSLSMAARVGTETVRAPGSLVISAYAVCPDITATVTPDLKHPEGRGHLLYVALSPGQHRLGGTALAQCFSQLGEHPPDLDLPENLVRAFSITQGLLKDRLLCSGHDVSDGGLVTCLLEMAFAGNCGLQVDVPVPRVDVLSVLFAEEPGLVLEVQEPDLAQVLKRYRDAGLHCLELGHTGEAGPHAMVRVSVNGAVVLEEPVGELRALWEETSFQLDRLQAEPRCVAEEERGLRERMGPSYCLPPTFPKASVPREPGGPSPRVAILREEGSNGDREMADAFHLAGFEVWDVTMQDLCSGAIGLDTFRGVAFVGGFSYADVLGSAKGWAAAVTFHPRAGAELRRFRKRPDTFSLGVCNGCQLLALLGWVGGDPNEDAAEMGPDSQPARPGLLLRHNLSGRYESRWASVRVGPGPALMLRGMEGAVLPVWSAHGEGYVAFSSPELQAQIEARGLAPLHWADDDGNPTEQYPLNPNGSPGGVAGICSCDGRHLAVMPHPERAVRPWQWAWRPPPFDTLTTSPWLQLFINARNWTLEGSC
Sequence of UniProt Q8N8N7 (Q8N8N7 whole entry, looked up): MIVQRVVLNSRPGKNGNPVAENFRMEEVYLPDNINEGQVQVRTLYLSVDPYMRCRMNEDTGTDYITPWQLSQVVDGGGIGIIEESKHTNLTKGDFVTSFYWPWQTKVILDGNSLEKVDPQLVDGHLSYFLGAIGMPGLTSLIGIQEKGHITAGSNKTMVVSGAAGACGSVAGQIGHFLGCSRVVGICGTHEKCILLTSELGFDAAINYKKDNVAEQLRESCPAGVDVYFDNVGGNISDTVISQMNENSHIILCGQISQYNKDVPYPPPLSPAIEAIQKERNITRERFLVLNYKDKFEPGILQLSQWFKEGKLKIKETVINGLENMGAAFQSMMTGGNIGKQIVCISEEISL
Sequence of UniProt Q13492 (Q13492 whole entry, looked up): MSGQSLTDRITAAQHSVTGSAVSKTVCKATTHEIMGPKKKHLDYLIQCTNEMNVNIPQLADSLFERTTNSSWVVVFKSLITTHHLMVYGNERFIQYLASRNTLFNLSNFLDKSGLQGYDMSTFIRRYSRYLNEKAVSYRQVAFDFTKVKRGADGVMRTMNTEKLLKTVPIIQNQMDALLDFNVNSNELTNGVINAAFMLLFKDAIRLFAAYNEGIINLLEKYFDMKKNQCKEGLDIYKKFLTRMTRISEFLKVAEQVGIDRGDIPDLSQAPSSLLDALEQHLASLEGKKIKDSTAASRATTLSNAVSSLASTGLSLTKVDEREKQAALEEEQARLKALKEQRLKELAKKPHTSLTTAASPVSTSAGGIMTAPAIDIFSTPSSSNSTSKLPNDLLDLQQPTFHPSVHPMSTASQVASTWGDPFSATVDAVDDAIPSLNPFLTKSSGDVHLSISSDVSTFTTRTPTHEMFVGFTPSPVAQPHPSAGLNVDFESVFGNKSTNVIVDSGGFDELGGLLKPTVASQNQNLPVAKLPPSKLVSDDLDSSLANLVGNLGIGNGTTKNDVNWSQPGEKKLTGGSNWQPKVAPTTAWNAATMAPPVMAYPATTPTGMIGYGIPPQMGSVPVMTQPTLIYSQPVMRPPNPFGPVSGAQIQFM
Sequence of UniProt Q9H7Z7 (Q9H7Z7 whole entry, looked up): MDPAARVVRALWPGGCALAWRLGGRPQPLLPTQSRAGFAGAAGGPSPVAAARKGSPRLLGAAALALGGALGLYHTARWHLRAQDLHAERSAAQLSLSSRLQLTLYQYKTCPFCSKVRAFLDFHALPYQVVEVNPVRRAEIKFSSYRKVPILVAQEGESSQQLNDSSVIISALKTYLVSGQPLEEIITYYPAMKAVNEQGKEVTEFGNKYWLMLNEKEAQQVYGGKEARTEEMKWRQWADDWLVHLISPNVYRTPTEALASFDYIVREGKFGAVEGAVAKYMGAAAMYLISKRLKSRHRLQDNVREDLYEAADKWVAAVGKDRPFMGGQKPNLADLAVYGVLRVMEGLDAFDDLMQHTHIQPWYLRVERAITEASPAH
Sequence of UniProt Q9BRX2 (Q9BRX2 whole entry, looked up): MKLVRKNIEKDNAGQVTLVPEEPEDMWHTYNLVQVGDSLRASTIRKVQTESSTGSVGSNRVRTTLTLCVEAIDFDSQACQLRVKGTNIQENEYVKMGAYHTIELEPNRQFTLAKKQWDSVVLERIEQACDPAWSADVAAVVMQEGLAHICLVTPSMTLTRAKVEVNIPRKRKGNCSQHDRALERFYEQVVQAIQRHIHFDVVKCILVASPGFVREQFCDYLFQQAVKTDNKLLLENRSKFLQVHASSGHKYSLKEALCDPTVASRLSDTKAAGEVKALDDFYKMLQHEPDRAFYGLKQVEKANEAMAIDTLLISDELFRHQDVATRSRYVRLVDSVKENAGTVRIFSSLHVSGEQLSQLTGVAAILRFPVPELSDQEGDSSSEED
Sequence of UniProt P06454 (P06454 whole entry, looked up): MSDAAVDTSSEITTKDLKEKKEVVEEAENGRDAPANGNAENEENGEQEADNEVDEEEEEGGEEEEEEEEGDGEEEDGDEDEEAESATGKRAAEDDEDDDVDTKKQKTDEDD
Sequence of UniProt Q96CD2 (Q96CD2 whole entry, looked up): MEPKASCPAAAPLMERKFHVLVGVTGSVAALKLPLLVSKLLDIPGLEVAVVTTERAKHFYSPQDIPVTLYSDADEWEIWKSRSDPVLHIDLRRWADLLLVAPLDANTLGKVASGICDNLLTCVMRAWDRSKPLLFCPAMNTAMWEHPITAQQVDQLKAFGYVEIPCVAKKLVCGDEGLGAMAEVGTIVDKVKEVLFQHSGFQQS

Target | log2 fold change (alvocidib) | log2 fold change (Tubastatin A) | log2 fold change [1] | log2 fold change (defactinib) | log2 fold change [2] | log2 fold change (encorafenib) | log2 fold change [3] | log2 fold change (alisertib) | log2 fold change [4] | log2 fold change (gefitinib) | log2 fold change (lapatinib) | log2 fold change (pictilisib) | log2 fold change (crizotinib) | log2 fold change [5] | log2 fold change (duvelisib) | log2 fold change (gandotinib) | log2 fold change (tozasertib) | log2 fold change (doramapimod) | log2 fold change (bafetinib) | log2 fold change [6]
PHOSPHO2 (UniProt Q8TCD6) | 0.053 | -0.042 | -0.026 | -0.008 | -0.008 | -0.02 | 0.356 (active) | -0.013 | -0.008 | 0.016 | -0.043 | 0.015 | -0.001 | -0.063 | -0.044 | -0.009 | -0.184 | -0.045 | -0.024 | -0.002
PIK3C3 (UniProt Q8NEB9) | -0.081 | 0.02 | -0.019 | -0.004 | -0.046 | -0.016 | 0.015 | 0.012 | 0.048 | -0.037 | -0.066 | 0.041 | -0.009 | -0.137 | 0.107 | 0.272 (active) | -0.042 | -0.005 | -0.013 | 0.133
POGK (UniProt Q9P215) | -0.015 | -0.011 | 0.001 | 0.059 | -0.02 | -0.052 | 0.028 | 0.071 | -0.012 | -0.013 | -0.055 | -0.026 | 0.022 | -0.384 (active) | 0.01 | 0.095 | -0.101 | 0.111 | -0.109 | 0.142
PELO (UniProt Q9BRX2) | 0.149 | -0.086 | 0.026 | -0.022 | -0.043 | 0.056 | 0.084 | 0.008 | 0.006 | 0.006 | 0.036 | 0.001 | -0.064 | 0.369 (active) | -0.039 | -0.202 | 0.022 | 0.019 | -0.054 | -0.175
PTPN6 isoform 4 (UniProt P29350) | -0.12 | -0.185 | 0.037 | -0.015 | -0.008 | 0.028 | 0.261 | -0.218 | -0.034 | 0.045 | -0.227 | -0.058 | 0.02 | -0.038 | -0.013 | -0.28 | 0 | 0.015 | -0.278 | 0.135
PFAS (UniProt O15067) | -0.015 | -0.01 | 0.009 | 0.022 | 0 | -0.004 | 0.119 | 0.009 | -0.011 | -0.009 | -0.01 | -0.011 | -0.067 | -0.011 | -0.009 | 0.002 | -0.008 | 0.035 | -0.028 | 0.019
PTMA (UniProt P06454) | 0.194 | 0.09 | -0.104 | 0.049 | 0.007 | -0.003 | -0.038 | 0.01 | 0.042 | 0.014 | -0.059 | -0.014 | 0.08 | 0.505 (active) | 0.009 | -0.277 | 0.012 | -0.031 | 0.058 | -0.375 (active)
PSTPIP2 (UniProt Q9H939) | -0.006 | -0.04 | 0.031 | -0.016 | 0.026 | 0.023 | 0.002 | -0.052 | -0.03 | -0.028 | 0.009 | 0.019 | -0.047 | 0.062 | -0.023 | -0.095 | 0.012 | 0.002 | -0.014 | -0.027
PTGR2 (UniProt Q8N8N7) | 0.018 | -0.023 | 0.02 | 0.018 | -0.021 | -0.043 | 0.694 (active) | 0.014 | 0.004 | -0.007 | -0.003 | 0.014 | -0.029 | -0.04 | 0.02 | 0.01 | 0.04 | -0.04 | -0.003 | -0.004
PHACTR4 isoform 2 (UniProt Q8IZ21) | 0.209 | 0.016 | -0.024 | 0.012 | 0.1 | -0.01 | -0.016 | -0.019 | 0.004 | -0.022 | -0.015 | -0.014 | -0.005 | 0.764 (active) | 0 | -0.121 | -0.03 | -0.003 | 0.022 | -0.196
PGPEP1 (UniProt Q9NXJ5) | 0.05 | -0.182 | 0.012 | -0.032 | -0.055 | 0.02 | 0.057 | -0.045 | 0.01 | -0.06 | 0.023 | -0.013 | 0.011 | -0.025 | 0.057 | -0.029 | 0.03 | 0.045 | -0.013 | -0.019
PICALM (UniProt Q13492) | -0.021 | 0.029 | -0.032 | -0.037 | -0.033 | 0.042 | 0.014 | 0.008 | 0.017 | 0.008 | 0.012 | 0.001 | 0.024 | 0.052 | 0.012 | 0.022 | 0.013 | 0.028 | -0.055 | -0.007
PTGES2 (UniProt Q9H7Z7) | 0.015 | -0.169 | 0.122 | -0.075 | 0.322 | -0.127 | 0.098 | -0.026 | -0.248 | 0.245 | 0.637 (active) | 0.153 | -0.052 | -0.013 | 0.029 | 0.236 | 0.329 | 0.341 | 0.176 | 0.009
PIP4K2A (UniProt P48426) | 0.279 (active) | -0.048 | 0.006 | 0.065 | -0.035 | 0.141 | -0.071 | 0.01 | 0.005 | 0.037 | -0.04 | 0.032 | 0.019 | -0.089 | 0.05 | 0.109 | 0.014 | -0.035 | 0.301 (active) | 0.005
PPCDC (UniProt Q96CD2) | -0.08 | 0.034 | -0.053 | -0.037 | -0.054 | -0.082 | -0.027 | -0.051 | 0.032 | 0.028 | -0.023 | -0.176 | 0 | -0.342 (active) | 0.062 | 0.152 | 0 | 0.024 | 0.034 | 0.19
PDIA4 (UniProt P13667) | 0.025 | 0.05 | -0.008 | -0.042 | -0.012 | -0.011 | -0.027 | -0.007 | -0.001 | -0.011 | -0.018 | 0.006 | 0.09 | 0.029 | -0.011 | -0.026 | 0 | -0.057 | 0.014 | -0.045
